The sample as a whole holds a higher share of hits than the screen did.
Epigenetic mod = epigenetic modulators derepressing GFP locus in mouse cells; mouse C127i GFP locus derepression, cytometry, 30 h; Potency, µM (doses to about 46.1 µM), for inactives: at the top dose GFP derepression (activation); AID 597; hit rate 0.09% among 68,000; note: % of control where 0% means no effect
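Read-out is the number of GFP-positive cells, scored as fluorescent objects 20 to 120 um wide, reflecting derepression of a silenced CMV-GFP reporter in murine C127i cells after 30 h compound exposure at 37 C.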
HBB splice mod = modulators of hemoglobin beta chain splicing; HBB splicing reporter cell assay, activation; EGFP reporter with mutant IVS2-654 intron; response scale: normalised to 500 nM splice-correcting PNA; Potency, µM (highest dose often 46.1 µM), for inactives: top-dose activation, hits mostly activators; hit rate 0.06% among 65,000; note: potency is the fitted concentration of half-maximal effect; 0% is about no effect
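HeLa cells stably expressing EGFP interrupted by mutant beta-globin intron 2 (IVS2-654), 500/well in 2% FCS. Treated with compound for 2 days at 37C. Splicing correction scored as total well GFP intensity (488 nm excitation, 500-520 nm emission); 500 nM antisense PNA served as control.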
CRE-bla Fsk = alters forskolin-stimulated CRE reporter signaling in CHO cells; AID 662; hit rate 2.5% among 71,000; Potency, µM (titrated, usually from 38.2 µM), inactives show top-dose activity change, negative = inhibition, hits mostly activators; CHO CRE-bla reporter (cAMP response element driving beta-lactamase), forskolin EC10, beta-lactamase ratio; active = well fitted activation curve with a large enough effect in the signal ratio, with a control signal flat, not every such curve was filed as active; inconclusive = small, poorly fitted or top-dose-only effect, or effect the other way, or a change in a side signal; the % refers to the signal ratio; note: potency is the fitted concentration of half-maximal effect; % of control where 0% means no effect
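Using CellSensor CRE-bla CHO cells in Opti-MEM with 0.5% dialyzed FBS, compounds were titrated with EC10 NKH 477 for 3 h at 37 °C. CCF4 ratio (460/530 nm) gave %Activity; AC50 derived.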
ERK AVP inh = inhibitors of vasopressin-stimulated ERK signaling pathway | HEK293-V1b, vasopressin-stimulated pERK AlphaScreen | Potency, µM (doses to about 57.5 µM), for the others: top-dose activity, negative = inhibition, usual class: inhibitors | hit rate 0.99% among 72,000 | AID 995; note: potency is the fitted concentration of half-maximal effect; % is set by controls: 0 for no effect and ±100 for the full control effect; nearly all actives have a fitted effect of over 55% in size
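HEK293 cells stably expressing V1b receptor, seeded overnight in 1% FBS, were treated with compounds for 30 min at 37C, then stimulated 5 min with 25 nM vasopressin; phospho-ERK read by AlphaScreen SureFire after lysis.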
IkB sig inh = inhibitors of IkB signaling in ABC-DLBCL cells | AID 445 | Potency, µM (top dose mostly 57.1 µM), without a hit: top-dose IkBa stabilization activation | hit rate 0.04% among 110,000 | ABC-DLBCL IkBa-CBG/CBR dual luciferase ratio, 4 h; response scale: scaled: untreated 0%, proteasome inhibitor 100%; active = well fitted curve in the direction sought with a large enough effect in the signal ratio, not every such curve was filed as active; inconclusive = small, poorly fitted or top-dose-only effect, or a change in a side signal; the % refers to the signal ratio;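 note: potency is the fitted concentration of half-maximal effect; the direction sought is a rising ratio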
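Luminescence ratio of IκBα-fused green versus native red beetle luciferase in OCI-Ly3 cells, 4 h post-doxycycline with compound; red signal alone, scaled from basal (0%) to zero light (-100%), flagged nonspecific or cytotoxic effects.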
* marks the source's active call; other numbers are inactive results; ? = inconclusive; / = no result shown; [ ] = another dose, or the depositor's remark. Unless noted, calls come from the whole dose curve; as a rule, active = well fitted curve in the direction sought with a large enough effect; inconclusive = small, poorly fitted or top-dose-only effect, or another doubt; inactive = no such curve, though single readings can be large; an effect the other way counts as inactive or inconclusive.

SMILES	Epigenetic mod	HBB splice mod	CRE-bla Fsk	ERK AVP inh	IkB sig inh
CCn1c(=O)c2cc(C(=O)N3CCN(C(=O)c4ccco4)CC3)sc2c2ccccc21	/	0%	4µM*	?	-1%
C=CCNC(=O)c1c(N)n(-c2cccc(S(N)(=O)=O)c2)c2nc3ccccc3nc12	9%	2%[57.5 µM]	10µM*	3%	-1%
Cc1cc(NC(=O)CSc2nc(-c3ccco3)cc(C(F)(F)F)n2)no1	5%	0%	4µM*	6%	8%
COC(=O)c1ccc(C)c(NS(=O)(=O)c2ccc(OC)cc2)c1	0%	0%[0.0738 µM]	0.5µM*	-6%	4%
CS(=O)(=O)Nc1cccc(-c2nc(NCc3cccs3)c3ccccc3n2)c1	2%[9.22 µM]	0%	?	?	-8%[11.4 µM]
CCCN(C(=O)c1cc2ccc3cccnc3c2[nH]1)c1ccc(F)cc1	/	/	/	/	5%
Cc1c(N=c2c(=O)c3ccccc3c2=O)c(=O)n(-c2ccccc2)n1C	0%	0%	?	20µM*	?
CCOc1ccccc1NS(=O)(=O)c1ccc2oc(=O)c3ncn(C)c3c2c1	/	/	/	/	13%
CCNc1ncc2nc(-c3ccc(F)cc3)c(=O)n(C[C@H]3CCCO3)c2n1	-3%[9.22 µM]	0%	2.5µM*	-24%	-8%[11.4 µM]
COCCCNC(=O)CSc1nc2c(sc3ccccc32)c(=O)n1CCc1ccccc1	/	/	/	/	0%
CCN(CC)c1nc(C#N)nc(N(CC)CC)n1	3%	-3%	10µM*	-2%	2%
Cc1n[nH]c(C)c1N1C(=O)c2cccc3c(N4CCCCCC4)ccc(c23)C1=O	2%	16µM*	?	-29%	?
Cc1nc(N2CCC(C)CC2)c2oc3ccccc3c2n1	0%	2%[57.5 µM]	?	-12%	1%
CC(=O)OC[C@@H]1O[C@H](C/C=N\O[C@@H](C)CN2CCCc3nc(C)c(C)cc32)C=C[C@@H]1OC(C)=O	/	1%[9.22 µM]	/	-1%[11.5 µM]	/
CCOC(=O)c1nn(-c2ccccc2)c(C#N)c1NC(=O)c1nn(CC)cc1Br	-3%	0%	1.6µM*	-11%	2%
CCOc1cc(-c2nc3c(c(CC)nn3-c3ccccc3)c3cc(OC)c(OC)cc23)ccc1O	/	/	/	/	1%
Cc1cccc(-c2nnc(C3CCN(S(=O)(=O)c4cccc(Cl)c4)CC3)o2)c1	/	/	/	/	6%
COCCNC(=O)C(C#N)c1nc2ccccc2nc1N1CCCCCC1 (configuration not stated)	0%	5%[57.5 µM]	10µM*	-19%	?
CN1CCc2c(sc3c2C(=O)NC(c2cn(Cc4ccccc4)c4ccccc24)N3)C1 (configuration not stated)	-2%	5%[0.369 µM]	?	13µM*	3%
Cc1ccccc1-c1cncnc1NCc1cccs1	0%[9.22 µM]	-1%	2%	25µM*	0%[11.4 µM]
Cc1c(Cl)cccc1NC(=O)C1CCCN(c2nnc(-n3c(C)ccc3C)s2)C1 (configuration not stated)	/	/	/	/	4%
COc1ccc(C)cc1NC(=O)CSc1ncc2c(n1)-c1ccc(Cl)cc1N(Cc1ccccc1)S2(=O)=O	/	/	/	/	2%
COc1ccc(OCc2nnc3n2N=C(c2ccc(OC)cc2)CS3)cc1	/	-1%	4µM*	25µM*	?
CCn1nc(C(=O)OCC(=O)c2c[nH]c3ccccc23)c2ccccc2c1=O	-1%	4%[57.5 µM]	4µM*	?	?
Cc1nc(NC2CCCCC2)c2nc(-c3ccccc3)n(CCCN3CCOCC3)c2n1	/	-2%	10µM*	-25%	/
O=C(CSc1nc2ccccc2c(=O)[nH]1)c1cccs1	-2%	-1%	?	-11%	?
COc1cccc(-c2cc(NCc3cccs3)ncn2)c1	-3%[9.22 µM]	1%	?	25µM*	-1%[11.4 µM]
COc1cc(/C=C\c2ccc(OC)cc2OC)cc(OC)c1	0%	/	2µM*	23%	1%
O=C(O)CCc1c2ccc(=O)c(O)c-2oc2c(O)c(O)ccc12	-3%[9.22 µM]	6%[9.22 µM]	-6%[7.6 µM]	-22%[11.5 µM]	1%[11.4 µM]
COc1cccc(-c2cncnc2NCc2ccccc2)c1	2%[9.22 µM]	0%	-1%	20µM*	3%[11.4 µM]

Screens deposited in PubChem by National Center for Advancing Translational Sciences (NCATS).
